Experiment [1] in a line: resazurin metabolic signal in HepG2 cells – cell-based, resazurin fluorescence, 24 h, PK04 Diversity Set, profiling panel (AID 1172). Note: test concentration not given here. Particulars: HepG2 viability, higher = more signal. Background: The colour change of resazurin is a common sign of viable cells or microbes.
Experiment [2] is described as follows: budding yeast growth changes without added modifier – OD600, strain BY4716, 24 h, basal condition, primary screen (AID 1173). As to conditions: S. cerevisiae BY4716 growth, OD600, 24 h; higher = more signal, called active from +8 up or from −8 down.
Experiment [3] can be described thus: viability profiling in MM1S myeloma cells – cell-based, resazurin fluorescence, basal, 24 h, PK04 Diversity Set, profiling panel (AID 1174).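 Note: MM1S multiple myeloma cell line; test concentration not given here.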 As to conditions: higher = more signal, called active from +8 up or from −8 down.
Experiment [4] deals with Dihydroorotate dehydrogenase (quinone), mitochondrial (Plasmodium falciparum (isolate 3D7)) (UniProt Q08210). Put plainly: inhibition of P. falciparum DHODH – biochemical, C-terminal His tag, absorbance 600 nm, primary screen (AID 1175).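 Note: recombinant parasite enzyme with a five histidine tag at its C terminus; test concentration not given here.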 As to conditions: PfDHODH enzyme, DCIP absorbance 600 nm; higher = more signal, called active from +8 up or from −8 down.
Sequence of Dihydroorotate dehydrogenase (quinone), mitochondrial (Plasmodium falciparum (isolate 3D7)) (Q08210 whole entry, looked up): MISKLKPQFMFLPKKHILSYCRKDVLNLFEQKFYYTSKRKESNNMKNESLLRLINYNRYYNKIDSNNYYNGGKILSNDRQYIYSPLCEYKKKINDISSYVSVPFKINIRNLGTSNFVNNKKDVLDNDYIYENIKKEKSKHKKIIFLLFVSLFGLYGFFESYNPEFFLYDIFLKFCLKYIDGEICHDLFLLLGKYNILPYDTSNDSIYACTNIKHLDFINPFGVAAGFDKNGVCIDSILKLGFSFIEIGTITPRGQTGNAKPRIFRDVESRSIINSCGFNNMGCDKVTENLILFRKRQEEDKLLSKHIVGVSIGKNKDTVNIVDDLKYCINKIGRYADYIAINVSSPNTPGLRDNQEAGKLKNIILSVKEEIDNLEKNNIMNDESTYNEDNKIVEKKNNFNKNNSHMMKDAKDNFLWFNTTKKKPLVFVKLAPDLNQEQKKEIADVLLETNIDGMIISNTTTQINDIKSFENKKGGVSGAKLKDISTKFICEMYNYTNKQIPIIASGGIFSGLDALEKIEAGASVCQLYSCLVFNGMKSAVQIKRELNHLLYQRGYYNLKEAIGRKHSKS
The nature of experiment [5]: growth modulation of vineyard yeast isolate – strain RM11-1a, OD600, basal, 24 h, primary screen (AID 1177).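 Note: cultures grown under basal conditions with no added stressor; test concentration not given here.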 As to conditions: S. cerevisiae RM11-1a growth, OD600, 24 h; higher = more signal, called active from +8 up or from −8 down.
A short description of experiment [6]: growth of efflux-deficient E. coli DRC39 – strain DRC39, OD650, 24 h, E. coli filamentation inducers, primary screen (AID 1178).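 Note: growth measured as culture turbidity by optical density at 650 nm; test concentration not given here.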 Particulars: E. coli DRC39 acrAB, higher = more signal, called active from +8 up or from −8 down.
Experiment [7] is described as follows: growth of efflux-deficient E. coli DRC39 – strain DRC39, OD650, 48 h, E. coli filamentation inducers, primary screen (AID 1179).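 Note: screen aims at cell division blockers that make cells filament.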 As to conditions: E. coli DRC39 delta-acrAB growth, higher = more signal, called active from +8 up or from −8 down.
The nature of experiment [8]: viability profiling in RPMI8226 myeloma cells – cell-based, resazurin fluorescence, basal, 24 h, PK04 Diversity Set, profiling panel (AID 1180).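 Note: RPMI8826 multiple myeloma cell line at 5000 cells per well; test concentration not given here.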 Particulars: higher = more signal.
Experiment [9] has as its target E3 ubiquitin-protein ligase XIAP (Homo sapiens) (UniProt P98170). Put plainly: small molecules binding XIAP protein – biophysical, small-molecule microarray, fluorescence 635 nm, primary screen (AID 1181).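 Note: score merges 667 nm emission and signal to noise over triplicate slides.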 As to conditions: higher = more signal.

This is an account of results in PubChem BioAssay.

Calls of active or inactive are those of the source.

Sequence of E3 ubiquitin-protein ligase XIAP (Homo sapiens) (P98170 whole entry, looked up): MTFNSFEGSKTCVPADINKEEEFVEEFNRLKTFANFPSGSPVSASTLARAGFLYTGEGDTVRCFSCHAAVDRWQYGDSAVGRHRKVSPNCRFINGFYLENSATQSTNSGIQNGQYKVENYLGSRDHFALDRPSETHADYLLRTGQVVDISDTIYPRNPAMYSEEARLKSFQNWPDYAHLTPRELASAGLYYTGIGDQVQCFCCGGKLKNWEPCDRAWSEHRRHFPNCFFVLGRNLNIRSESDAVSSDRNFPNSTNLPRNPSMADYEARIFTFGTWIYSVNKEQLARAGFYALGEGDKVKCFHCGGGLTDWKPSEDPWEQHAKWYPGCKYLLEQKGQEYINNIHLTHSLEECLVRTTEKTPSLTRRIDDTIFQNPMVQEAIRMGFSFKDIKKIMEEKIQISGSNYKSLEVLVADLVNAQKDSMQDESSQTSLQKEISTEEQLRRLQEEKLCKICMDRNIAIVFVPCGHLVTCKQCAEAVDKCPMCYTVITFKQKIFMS

`O=[N+]([O-])c1ccc(C[n+]2ccc3ccc(O)cc3c2)o1`: the z-score in experiment [1] is -0.104; in [2] it was -5.54 (inactive); in [3] it was 0.342 (inactive); in [5], -0.234 (inactive); in experiment [6], -0.55 (inactive); in experiment [7], -0.688 (inactive). For the same compound, in experiment [8], the z-score came to 0.405. Besides, the composite z-score in experiment [4] is -2 (inactive); in experiment [9], 0.411.
For the compound `O=C1OCC=C[C@H]2OC34C=CCN(Cc5ccccc5)C(=O)[C@H]3N(CCCCCO)C(=O)[C@@H]4[C@@H]12` (stereo partly specified), the z-score in [1] is -0.399; in [2], -0.693 (inactive); in experiment [3] it was 0.238 (inactive); in experiment [5], -0.512 (inactive); in [6], 1.77 (inactive); in experiment [7], 1.22 (inactive). The compound also came in with a z-score in experiment [8] of 0.58. Moreover, the composite z-score in [4] is -0.0022 (inactive); in experiment [9], 0.101.
For the compound `COc1cc([C@@H]2N[C@H](C(=O)O)Cc3c2[nH]c2ccccc32)cc(OC)c1OC`, the z-score in experiment [1] is 0.384; in experiment [2], -0.61 (inactive); in experiment [3] it was 1.39 (inactive); in [5], -0.8 (inactive); in experiment [6] it was -0.105 (inactive); in experiment [7], 0.197 (inactive). In experiment [8], this compound had a z-score of 1.03. The composite z-score in [4] was -1.7 (inactive); in [9] it was -0.227.
As for `CCCC[C@H]1OB(O)C[C@H]2C1=C(COC)C[C@H]1C(=O)N(Cc3ccccc3)C(=O)[C@H]12`, the z-score in [1] is 1.13; in experiment [2] it was -3.65 (inactive); in experiment [3] it was 0.518 (inactive); in [5], -1.67 (inactive); in experiment [6], 2.53 (inactive); in experiment [7], 0.942 (inactive). Also, the z-score in experiment [8] is 0.283. Moreover, the composite z-score is 0.282 (inactive) in experiment [4] and -0.12 in experiment [9].
For `C[N+](C)(C)CCCC[C@@H]1NC(=O)[C@H]2C[C@@H](C(=O)NCc3ccc(F)cc3)[C@@H](c3cccc(OCCO)c3)N2C1=O`, the z-score in experiment [1] was 0.523; in experiment [2], -1.84 (inactive); in experiment [3], 1.33 (inactive); in [5] it was -1.62 (inactive); in experiment [6], 0.765 (inactive); in [7] it was 0.604 (inactive). Besides, the z-score in [8] is -0.0523. Besides, the composite z-score in experiment [4] is -0.347 (inactive); in [9], 0.245.
With `CO[C@@H]1COC(=O)CC=C[C@H](C)COC(=O)[C@H](Cc2ccccc2)NC(=O)CC=C[C@H]1C`, the z-score in [1] is 0.0057; in experiment [2], -1.95 (inactive); in [3], 0.266 (inactive); in experiment [5], -1.02 (inactive); in experiment [6], 0.131 (inactive); in [7], -0.0502 (inactive). The compound also had a z-score in [8] of -0.094. Besides, the values for the composite z-score in experiment [4] and in experiment [9] were 0.519 (inactive) and 0.0896, respectively.
Consider `O=C1OCCC=C[C@H]2OC34C=CCN(Cc5ccccc5)C(=O)[C@H]3N(CCO)C(=O)[C@@H]4C12` (stereo partly specified), for which the z-score is -0.21 in experiment [1]; -1.5 (inactive) in experiment [2]; 0.768 (inactive) in experiment [3]; -2.28 (inactive) in experiment [5]; 1.27 (inactive) in [6]; 0.627 (inactive) in experiment [7]. In experiment [8], the z-score was found to be 0.47. The composite z-score is -1.19 (inactive) in [4] and -0.569 in experiment [9].
Take `CC(=O)Nc1ccc([C@H]2[C@H](C)CC[C@H]3C(=O)N4[C@@H](CC[C@@H](C)[C@@H]4c4ccc(NC(C)=O)cc4)C(=O)N32)cc1`: the z-score is 1.23 in [1]; -1.08 (inactive) in experiment [2]; -0.269 (inactive) in experiment [3]; 0.897 (inactive) in experiment [5]; 1.22 (inactive) in experiment [6]; 0.141 (inactive) in [7]. Also, the z-score in experiment [8] is 0.868. Besides, the composite z-score in experiment [4] was 0.124 (inactive); in experiment [9] it was -0.0204.
In the case of `CC/C=C/C(=O)N(C[C@@H]1CCCO1)[C@@H]1CC(C(=O)NCCO)=C[C@H](Oc2c(I)cc(CO)cc2OC)[C@H]1O`, the z-score in experiment [1] is 1.42; in experiment [2], -2.91 (inactive); in experiment [3], 1.08 (inactive); in experiment [5], -2.02 (inactive); in experiment [6], 2.39 (inactive); in experiment [7], 1.03 (inactive). The same compound had a z-score in experiment [8] of 0.209. Besides, the composite z-score in [4] was -0.288 (inactive); in [9], -0.117.
As for `C[C@@H]1CC[C@H]2C(=O)N3[C@@H](CC[C@@H](C)[C@@H]3c3cccc(N4CCOCC4)c3)C(=O)N2[C@H]1c1cccc(Br)c1`, the z-score was 1.05 in experiment [1]; -1.89 (inactive) in experiment [2]; 0.328 (inactive) in experiment [3]; -0.123 (inactive) in experiment [5]; 0.401 (inactive) in experiment [6]; 0.238 (inactive) in experiment [7]. In [8], the z-score was determined as 1.37. For the same compound, the composite z-score is -0.0779 (inactive) in experiment [4] and -0.111 in [9].
As to `C=CC[C@]1(C(=O)OC)N=C(c2ccc(OCCCO)cc2)O[C@H]1c1ccccc1CN=[N+]=[N-]`, the z-score was 0.84 in [1]; -4.46 (inactive) in experiment [2]; -0.609 (inactive) in [3]; 0.0359 (inactive) in experiment [5]; 2.63 (inactive) in experiment [6]; 0.604 (inactive) in experiment [7]. The compound further had a z-score in experiment [8] of 0.239. In addition, the composite z-score is 0.632 (inactive) in experiment [4] and 0.232 in experiment [9].
Regarding `CCOC(=O)C[C@H]1[C@H](OC(=O)Cc2ccc3c(c2)OCO3)[C@@H](NC(=O)CC(C)C)c2cc(OCCCO)ccc2N1C(=O)c1ccccc1`, the z-score in experiment [1] was 1.05; in experiment [2] it was -1.05 (inactive); in [3], 0.548 (inactive); in experiment [5] it was -0.606 (inactive); in experiment [6], 2.13 (inactive); in [7] it was 1.65 (inactive). Further, the z-score in experiment [8] is 0.458. Moreover, the composite z-score in experiment [4] was 0.679 (inactive); in experiment [9], 0.0015.
Turning to `CO[C@H]1O[C@H](CO)[C@@H](OC(=O)CCc2ccccc2)[C@@H]2OC(=O)[C@H](Cc3cccc(Br)c3)C/C=C/C[C@@H](Cc3cccc(Br)c3)C(=O)O[C@@H]12`, the z-score in [1] was 1.13; in experiment [2] it was -3.87 (inactive); in experiment [3], 1.5 (inactive); in [5], -4.01 (inactive); in experiment [6] it was 1.41 (inactive); in [7] it was 1.14 (inactive). The compound further showed a z-score in experiment [8] of 1.45. Moreover, the composite z-score in experiment [4] was -0.578 (inactive); in [9] it was 0.0356.
As to `CO[C@H]1O[C@H](CO)[C@@H](OC(=O)Nc2ccc(Oc3ccccc3)cc2)[C@H](OC(=O)Nc2ccccc2-c2ccccc2)[C@H]1OC(=O)Nc1ccccc1-c1ccccc1`, the z-score was -2.96 in experiment [1]; 1.94 (inactive) in experiment [2]; -3.97 (inactive) in [3]; 4.09 (inactive) in experiment [5]; 0.275 (inactive) in experiment [6]; -0.534 (inactive) in [7]. The compound further yielded a z-score in experiment [8] of -2.5. In addition, the values for the composite z-score in experiment [4] and in experiment [9] were -0.326 (inactive) and 0.344, respectively.
